Hits are enriched below; roughly 7.8% of the tested compounds scored in any of these assays.
Vaccinia mCherry: vaccinia inhibition (mCherry reporter); 310,000 tested, 0.63% active; Vaccinia virus mCherry reporter infection, fluorescence; Potency, µM (doses to about 36.5 µM), usual class: inhibitors; calls by dose curve; tested in A549 cells; also: nearly all actives have a fitted effect of over 35% in size
Lassa entry inh: inhibitors of Lassa virus binding or cell entry; Lassa virus pseudotype entry inhibition, cell reporter; Potency, µM (series often up to 37.9 µM), actives largely listed as inhibitors; 300,000 tested, 1.2% active; AID 540256; calls by dose curve; tested in HEK293 cells; also: nearly all actives have a fitted effect of over 50% in size
Vaccinia Venus: inhibitors of vaccinia virus (Venus reporter) | Vaccinia virus Venus reporter expression, fluorescence | Potency, µM (titrated, usually from 36.5 µM), hits mostly inhibitors | 330,000 tested, 0.46% active | AID 720580; calls by dose curve; tested in A549 cells; also: nearly all actives have a fitted effect of over 30% in size
HCMV antiviral: inhibitors of human cytomegalovirus. HFF cells, HCMV-luciferase reporter, 72 h; stronger effect = lower value. activity change, negative = inhibition, % at 57.5 µM. 410,000 tested, 4.5% active; in the data active = activity change below about -60%; inconclusive = no clear call, values can overlap the other calls; inactive = above about -39%
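After 16 h attachment at 37C, HFF cells received test compound and HCMV-luciferase (1 PFU/cell); reporter luminescence read 72 h later, data normalized against buffer-only and known inhibitor Salinomycin.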
HCV inh: blocks hepatitis C virus. Potency, µM (titrated, usually from 41.8 µM), hits mostly inhibitors. Huh7.5.1 HCVcc-Cre infection, luciferase reporter, 44 h. AID 651820. 340,000 tested, 3.4% active; active = well fitted inhibition curve with a large enough effect; inconclusive = small, poorly fitted or top-dose-only effect, or another doubt; inactive = no such curve, though single readings can be large or run the other way
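Cells (1,000/well) were plated 4 h before compound, then infected with HCVcc-Cre virus (~0.5 moi). After 44 h further culture, infection was read as luciferase luminescence following a 15 min substrate incubation at room temperature.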
Marburg entry inh: inhibitors of Marburg virus binding or cell entry | Marburg virus pseudotyped entry inhibition, cell reporter | Potency, µM (highest dose often 37.8 µM), most hits filed as inhibitors | 300,000 tested, 1.8% active; calls by dose curve; tested in HEK293 cells
Each line names hits and unclear results; the compound was inactive in the other large screens.

O=C(CSc1nnnn1C1CC1)N1CCN(c2cccc(Cl)c2)CC1	HCV inh 13µM (no result: Vaccinia mCherry, Lassa entry inh, Vaccinia Venus, Marburg entry inh)
CC1Oc2cc3oc4c(O)c5c(cc4c(=O)c3c(O)c2C1(C)C)C=CC(C)(C)O5 (stereo not drawn)	HCV inh 5µM (no result: Lassa entry inh, HCMV antiviral, Marburg entry inh)
Cc1ccc2c(CNC3CCC(C)CC3)c(C(=O)O)n(Cc3cccc(F)c3)c2c1 (stereo not drawn)	Vaccinia Venus inconclusive (no result: HCV inh, Marburg entry inh)
CCCn1c2c(c(O)c(C(=O)NC)c1=O)CCCC2	HCV inh inconclusive (no result: Vaccinia mCherry)
CCN(CC)C(=O)CSc1nc2c(sc(=S)n2-c2ccccc2)c(=O)n1-c1ccc(OC)c(OC)c1	HCMV antiviral -68, HCV inh inconclusive (no result: Vaccinia mCherry, Lassa entry inh, Vaccinia Venus, Marburg entry inh)
CCC(C(=O)NCc1ccc2c(c1)CCN2C(=O)c1ccc(F)cc1)c1ccccc1 (stereo not drawn)	Lassa entry inh inconclusive (no result: HCV inh, Marburg entry inh)
O=C(Nc1ccc(Oc2cccnc2)cc1)c1ccccc1F	HCMV antiviral -86, HCV inh inconclusive, Marburg entry inh inconclusive (no result: Vaccinia mCherry, Vaccinia Venus)
CCn1cc(C(=O)NCc2ccc3c(c2)OCO3)c(=O)c2cc(F)c(N3CCN(C(=O)c4ccco4)CC3)cc21	Vaccinia mCherry 11µM, Lassa entry inh inconclusive, Vaccinia Venus 13µM, HCMV antiviral -73, HCV inh inconclusive, Marburg entry inh inconclusive
CCc1ccccc1N(C)C(=O)Cn1cnc2sc(C)c(S(=O)(=O)N3CCC(C)CC3)c2c1=O	Lassa entry inh inconclusive, Marburg entry inh inconclusive (no result: HCV inh)
Cc1ccc(-n2nnnc2Sc2nc([N+](=O)[O-])nn2C)cc1C	none
CC1(c2ccccc2)CC(C)(C)N(C(=O)c2ccccc2Cl)c2ccccc21 (stereo not drawn)	none (no result: HCV inh)
Cc1ccccc1CN1C(=O)c2ccccc2Sc2ccc(C(=O)NCc3ccccc3)cc21	Lassa entry inh inconclusive, HCMV antiviral inconclusive (no result: HCV inh, Marburg entry inh)
COc1ccccc1C1NC(=O)NC(C)=C1C(=O)OCc1ccccc1 (stereo not drawn)	Lassa entry inh inconclusive, Marburg entry inh inconclusive
O=c1[nH]c(=O)n([C@@H]2O[C@H](CO)[C@@H](O)[C@H]2O)cc1F	Vaccinia mCherry 1.12µM, Vaccinia Venus inconclusive (no result: Lassa entry inh, HCMV antiviral, HCV inh, Marburg entry inh)
COc1ccc(S(=O)(=O)NCc2ccco2)c2ccccc12	HCMV antiviral -66
Fc1ccc(CSc2ccc3nnc(-c4cccnc4)n3n2)cc1	Lassa entry inh 13µM, HCV inh inconclusive
Cc1cc(Cl)c(OCCOCCN2CCN(C)CC2)c(Br)c1	HCV inh inconclusive, Marburg entry inh inconclusive
COc1cc(Cl)cc(/C=N\NC(=O)c2ccc3c(c2)OCO3)c1O	Vaccinia mCherry inconclusive, Vaccinia Venus inconclusive, HCMV antiviral -60 (no result: Lassa entry inh, HCV inh, Marburg entry inh)
O=C(Nc1ccc(S(=O)(=O)NCc2cccnc2)cc1)c1ccccc1Cl	HCMV antiviral inconclusive, HCV inh 8.91µM, Marburg entry inh inconclusive
COc1ccc(-n2nnnc2SCC(=O)NCCc2ccccc2)cc1	none (no result: HCV inh)
O=c1[nH]c2ccc(NCc3ccc(-c4ccc(Br)cc4)o3)cc2[nH]1	none (no result: HCV inh)
C1CCC2(CC1)C1=C(CCCC1)Nc1nnnn12	HCMV antiviral -93 (no result: Vaccinia mCherry, Vaccinia Venus)
O=C1CC(CC(=O)N2CC3CCCC2C3)(c2cccc(F)c2)C(=O)N1Cc1cccnc1 (stereo not drawn)	none (no result: Lassa entry inh, HCMV antiviral, HCV inh, Marburg entry inh)
COc1ccc(/C=N/NC(=O)c2nc(-c3ccccc3)n(-c3ccccc3)n2)cc1	none
CNC(=O)c1cncc(C=Cc2c(C)cccc2C)c1	none (no result: Vaccinia mCherry, Vaccinia Venus, HCMV antiviral, HCV inh, Marburg entry inh)
Cn1c(CN2CCCCC2)nc2cc(NC(=O)c3ccccc3)ccc21	Vaccinia mCherry inconclusive, HCMV antiviral -60
Cn1nc(C(F)(F)F)c2cc(C(=O)Nc3ccc(C(F)(F)F)cc3)sc21	Lassa entry inh inconclusive, HCMV antiviral -106.3, HCV inh inconclusive, Marburg entry inh inconclusive
COc1ccc(-c2csc(N(CCCN(C)C)C(=O)c3ccc(C(C)(C)C)cc3)n2)cc1	Vaccinia mCherry inconclusive, Lassa entry inh inconclusive, Marburg entry inh inconclusive
CC(C)c1ccc(CN2CCN(C(=O)CSc3nnnn3C3CC3)CC2)cc1	HCMV antiviral -90, HCV inh 5.6µM (no result: Vaccinia mCherry, Lassa entry inh, Vaccinia Venus, Marburg entry inh)
O=C(Nc1ccc(S(=O)(=O)NCCc2ccccc2)cc1)c1ccco1	HCMV antiviral inconclusive (no result: Vaccinia mCherry, Vaccinia Venus)
COc1ccc(-c2csc(N(CCCN(C)C)C(=O)c3ccc(C)cc3)n2)cc1	Vaccinia Venus inconclusive, HCV inh 25.1µM, Marburg entry inh inconclusive
